Source: PubChem
G9a inh: inhibitors of human histone lysine methyltransferase G9a | Q96KQ7 | hit rate 8.8% among 350,000 | Potency, µM (top dose mostly 102 µM), for inactives: top-dose activity, negative = inhibition, usual class: inhibitors | G9a H3K9 monomethylation, AlphaScreen, 2 h; further: on the % scale 0 is the no-effect control and ±100 the full control effect; nearly all actives have a fitted effect of over 75% in size
Target sequence (Q96KQ7 913-1193 limits assumed): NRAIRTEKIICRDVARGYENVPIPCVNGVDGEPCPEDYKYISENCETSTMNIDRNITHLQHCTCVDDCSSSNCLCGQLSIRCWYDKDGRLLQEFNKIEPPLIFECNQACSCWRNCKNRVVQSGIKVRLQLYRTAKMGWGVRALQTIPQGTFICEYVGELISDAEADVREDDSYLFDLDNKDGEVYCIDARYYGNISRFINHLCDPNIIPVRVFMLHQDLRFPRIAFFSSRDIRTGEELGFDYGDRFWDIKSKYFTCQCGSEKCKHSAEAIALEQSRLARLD
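Enzyme 20 nM + cpd, 15 min RT; add b-H3K9 pep 500 nM / SAM 20 uM; 2 h RT; anti-H3K9me1 Ab 0.5 ug/mL + SA donor / anti-rabbit acceptor beads 20 ug/mL each, 10 min; AlphaScreen read.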
JMJD2A Tudor: inhibitors of human JMJD2A Tudor domain; O75164; AlphaScreen JMJD2A-Tudor / H3K4me3 peptide binding; Potency, µM (top dose mostly 114 µM), for the others: at the top dose activity change, negative = inhibition, usual class: inhibitors; hit rate 4.4% among 390,000; further: on the % scale 0 is the no-effect control and ±100 the full control effect; nearly all actives have a fitted effect of over 50% in size
HP1b binding inh: inhibitors of HP1-beta chromodomain binding to methylated histone tails; hit rate 0.56% among 390,000; AlphaScreen HP1-beta / biotin-H3K9me3 peptide binding; Potency, µM (highest dose often 114 µM), for inactives: top-dose activity change, negative = inhibition, hits mostly inhibitors; further: nearly all actives have a fitted effect of over 70% in size
Target sequence (P83916 whole entry, looked up): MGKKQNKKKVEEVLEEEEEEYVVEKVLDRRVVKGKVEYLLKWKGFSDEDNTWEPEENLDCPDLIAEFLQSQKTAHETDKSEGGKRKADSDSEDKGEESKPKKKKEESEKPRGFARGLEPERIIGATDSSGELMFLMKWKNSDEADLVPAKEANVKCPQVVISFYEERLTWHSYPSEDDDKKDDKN
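Compound inhibition of the preformed complex between 50 nM HP1-beta and 50 nM biotinylated H3K9me3 peptide was read by AlphaScreen. Buffer was PBS pH 7.4 with 0.01% Tween-20. Incubations ran 30 min at room temperature, with 10 ug/mL donor/acceptor beads.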
GLS inh: glutaminase GLS (human) inhibition; Potency, µM (highest dose often 45.5 µM), for inactives: top-dose activity change, negative = inhibition, most hits filed as inhibitors; hit rate 0.21% among 410,000; GLS enzymatic activity, qHTS titration; O94925; further: on the % scale 0 is the no-effect control and ±100 the full control effect
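hKGA; 45 mM KH2PO4 pH 8.2 + 0.02% Tween-20; cpd via pin tool; 1 mM Gln soln; GluOx/HRP/Amplex Red; RT 30 min; fluor. t0 & final.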
BAZ2B block: BAZ2B (human) inhibition; AlphaScreen BAZ2B-H3K14Ac peptide displacement; Potency, µM (highest dose often 114 µM), for the others: at the highest dose activity change, negative = inhibition, actives largely listed as inhibitors; hit rate 4.4% among 360,000; further: on the % scale 0 is the no-effect control and ±100 the full control effect; nearly all actives have a fitted effect of over 60% in size
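AlphaScreen displacement of biotin-H3(5-23)K14Ac peptide (50 nM final) from BAZ2B (50 nM final) in PBS pH 7.4, 0.01% Tween-20; complex preformed 30 min RT, then compounds (top 110 uM) 30 min RT, beads 20 min dark.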
Active calls of the source: *; ! = a repeat was not active; [ ] = another dose, or the depositor's remark. In the library only some 10% were active in any assay of this set; here they are far more common. The call rests on the fitted dose curve; in most records, active means well fitted curve in the direction sought with a large enough effect; inconclusive means small, poorly fitted or top-dose-only effect, or another doubt; inactive means no such curve, though single readings can be large; an effect the other way counts as inactive or inconclusive. Potency means the concentration at half of the fitted maximal effect.

CC(=O)NC(CCS(C)(=O)=O)C(=O)Nc1nc(C)cs1 (stereo not given) was read as G9a inh 15.6%[59 µM], JMJD2A Tudor -12.2%, HP1b binding inh 10.4%, GLS inh -2.0% and BAZ2B block -2.6%.
`COc1ccc2c(c1)CC/C(=C\Nc1ccc3c(c1)OCO3)C2=O` gave G9a inh 2.51µM*, JMJD2A Tudor inconclusive, HP1b binding inh inconclusive, GLS inh 11.8% and BAZ2B block inconclusive.
`COc1ccc(NC(=S)NCCCCCC(=O)C[N+](=O)[O-])cc1` gave G9a inh 22.4µM*, JMJD2A Tudor -30.6%, HP1b binding inh inconclusive, GLS inh -10.2% and BAZ2B block inconclusive.
Screening CNC(C)c1ccc(S(N)(=O)=O)cc1 (stereo not given) returned G9a inh inconclusive, JMJD2A Tudor 4.2%, HP1b binding inh 26.0%, GLS inh -5.8% and BAZ2B block -38.2%.
Screening Cc1cccc(NC(=O)NC2CCCCCCC2)c1 returned JMJD2A Tudor -5.4%, HP1b binding inh 39.3%, GLS inh -11.5% and BAZ2B block 2.9%.
For CC(=O)C1=C(O)C(=O)N(CO)C1c1ccccc1F (stereo not given) the results were G9a inh 56.2µM*, JMJD2A Tudor inconclusive, HP1b binding inh 21.0%, GLS inh -1.8% and BAZ2B block inconclusive.
`CCOc1ccccc1Nc1nc(-c2cccnc2)cs1` gave G9a inh -14.7%[59 µM], JMJD2A Tudor inconclusive, HP1b binding inh -23.5%, GLS inh inconclusive and BAZ2B block inconclusive.
`NC(=S)N=Nc1c(O)cc(O)c2[nH]c(=O)ccc12` gave JMJD2A Tudor 50.1µM*, HP1b binding inh 17.8µM* and GLS inh inconclusive.
For COC(=O)c1ccccc1NC(=O)c1cc(-c2ccco2)on1 the results were G9a inh 39.8µM*, JMJD2A Tudor -18.6%, HP1b binding inh 6.5%, GLS inh 9.3% and BAZ2B block -13.7%.
CCCn1c(SCC(=O)N2c3ccc(F)cc3CCC2C)nnc1-c1ccccn1 (stereo not given) was read as G9a inh -11.6%[59 µM], JMJD2A Tudor 70.8µM*, HP1b binding inh inconclusive, GLS inh 7.5% and BAZ2B block 5.2%.
`Cc1cccc(CC2S/C(=N/c3ccccn3)NC2=O)c1` (stereo not given) gave G9a inh 3.1%[59 µM], JMJD2A Tudor -30.5%, HP1b binding inh 20.3%, GLS inh 6.0% and BAZ2B block 10.3%.
For Cc1ccc(-c2cc(C(=O)NCCCn3ccnc3)c3cc(Br)ccc3n2)o1 the results were G9a inh inconclusive, JMJD2A Tudor 79.4µM*, HP1b binding inh -16.6%, GLS inh 1.3% and BAZ2B block -1.6%.
`O=C(/C=N/O)NCCCN1CCCCCC1` gave G9a inh 44.7µM*, JMJD2A Tudor inconclusive, HP1b binding inh 16.8%, GLS inh -25.7% and BAZ2B block 50.1µM*.
`CCNC(=O)/C(C#N)=C/c1c(N2CCN(c3ccccc3)CC2)nc2c(C)cccn2c1=O` gave G9a inh -13.2%[2.33 µM], JMJD2A Tudor inconclusive, HP1b binding inh inconclusive, GLS inh -3.2% and BAZ2B block -1.5%.
For CC(/C=C/c1ccco1)=N\NC(=O)c1cc(Cl)ccc1O the results were G9a inh 39.8µM*, JMJD2A Tudor -34.3%, HP1b binding inh 7.2%, GLS inh -3.6% and BAZ2B block -34.1%.
`COc1ccc(N(CC(=O)NCCc2ccccc2)C(=O)CCC(=O)Nc2nccs2)cc1` gave G9a inh 56.2µM*, JMJD2A Tudor -8.5%, HP1b binding inh inconclusive, GLS inh 10.7% and BAZ2B block -1.8%.
COc1ccc(-n2cc(C(=O)N(C)c3cc(C)ccc3OC)c3ccccc3c2=O)cc1 was read as G9a inh inconclusive, JMJD2A Tudor -13.5%, HP1b binding inh 25.4%, GLS inh -6.2% and BAZ2B block inconclusive.
For CCOc1ccc(C2C(C(=O)c3ccco3)=C(O)C(=O)N2CCN2CCOCC2)cc1 (stereo not given) the results were G9a inh inconclusive, JMJD2A Tudor -28.3%, HP1b binding inh 16.9%, GLS inh 11.8% and BAZ2B block -34.7%.
CC12COC3(P(=O)(c4ccccc4)c4ccccc4)CC1CCC23CP(=O)(c1ccccc1)c1ccccc1 (stereo not given) was read as G9a inh inconclusive, JMJD2A Tudor -23.1%, HP1b binding inh 9.2%, GLS inh -2.1% and BAZ2B block 70.8µM*.
Screening COc1ccc(CCNC(=O)c2ccc3c(c2)N(Cc2ccc(C)cc2)CCS3)cc1OC returned G9a inh -14.4%, JMJD2A Tudor -28.0%, HP1b binding inh -7.7%[57 µM], GLS inh 3.6% and BAZ2B block -27.2%.
COc1ccc(-n2c(-c3ccc(Br)cc3)n[nH]c2=S)cc1 was read as G9a inh -27.8%[0.501 µM], JMJD2A Tudor 31.6µM*, HP1b binding inh 44.0%, GLS inh -9.7% and BAZ2B block -36.6%.
`OCc1ccc2c(c1)c(-c1ccc3c(c1)OCCO3)c(-c1ccccc1)n2-c1ccccc1` gave G9a inh -2.7%[0.501 µM], JMJD2A Tudor 44.7µM*, HP1b binding inh -17.0%, GLS inh 0.0% and BAZ2B block inconclusive.
Screening COC(=O)c1c(C)[nH]c(C(=O)COC(=O)CCNS(=O)(=O)c2cccc(C(F)(F)F)c2)c1C returned G9a inh -6.2%[2.33 µM], JMJD2A Tudor -6.2%, HP1b binding inh 28.7%, GLS inh -2.4% and BAZ2B block -21.0%.
`CCN(CC)c1ccc(-c2nnc(SCC(=O)N(CCOC)c3c(N)n(CC(C)C)c(=O)[nH]c3=O)o2)cc1` gave G9a inh -50.8%, JMJD2A Tudor -12.4%, HP1b binding inh 3.2%, GLS inh -2.7% and BAZ2B block -33.7%.
CN(C)c1ccc(-n2cccc2/C=C/[N+](=O)[O-])cc1 was read as G9a inh 22.4µM*, JMJD2A Tudor 25.1µM*, HP1b binding inh 44.7µM*, GLS inh 57.8% and BAZ2B block 15.8µM*.
`O=S(=O)(Nc1nc2c(s1)CCCC2)c1ccc2ccccc2c1` gave G9a inh 50.1µM*, JMJD2A Tudor inconclusive, HP1b binding inh 9.0%, GLS inh 11.7% and BAZ2B block inconclusive.
For Cc1ccc(NC(=S)Nc2cc(C(=O)O)ccc2N2CC3CC(C2)c2cccc(=O)n2C3)cc1C (stereo not given) the results were G9a inh 39.8µM*, JMJD2A Tudor -11.3%, HP1b binding inh -4.0%, GLS inh 29.9% and BAZ2B block -18.8%.
Cc1cccc(-n2nc(C(=O)c3ccco3)cc(-c3nc4ccccc4[nH]3)c2=N)c1 was read as G9a inh 7.9%[59 µM], JMJD2A Tudor -29.7%, HP1b binding inh 8.5%, GLS inh 0.1% and BAZ2B block inconclusive.
`CC(C)c1ccc(/C=N/N2CCCCC2)cc1` gave G9a inh 10µM*, JMJD2A Tudor inconclusive, HP1b binding inh 22.4µM*, GLS inh 2.3% and BAZ2B block 31.6µM*.
COc1ccc(-c2csc(Nc3ccc(S(N)(=O)=O)cc3)n2)cc1OC was read as G9a inh inconclusive, JMJD2A Tudor inconclusive, HP1b binding inh -15.4%, GLS inh 11.0% and BAZ2B block inconclusive.
CCN(CC)C(=O)Cn1cc(C(=O)C(=O)N2CCN(c3ccc([N+](=O)[O-])cc3)CC2)c2ccccc21 was read as G9a inh 17.4%, JMJD2A Tudor -16.9%, HP1b binding inh -0.8%, GLS inh -4.3% and BAZ2B block -22.7%.
